Source: PubChem BioAssay
Sampled rows, rich in hits. Any-hit rate of the full collection: about 0.71%.
CatG inh – cathepsin G (human) inhibition; inhibition, % at 5 µM (by protocol); purified enzyme, AMC-tetrapeptide fluorescence, pooled mixtures; hit rate 0.2% among 62,000; P08311;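 active = inhibition above 20% in each of the two mixture wells holding the compound; inactive = inhibition of 20% or less in either well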;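 note: 0% = enzyme control without mixture and 100% = blank lacking enzyme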
C1s inh – blocks human complement C1s protease activity; P09871; purified C1s, fluorogenic AMC substrate, pooled mixtures; mean inhibition % of two 10-compound mixtures (active compounds read high), % at 5 µM (by protocol); hit rate 0.16% among 62,000;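 active = inhibition above 20% in each of the two 10-compound mixture wells holding the compound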;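 note: 0% = enzyme wells lacking compound mixture and 100% = no-enzyme blank wells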
Htt clearance – compounds clearing mutant huntingtin protein. HeLa Exon1htt(103Q)mCFP, aggregate imaging; zero = plate's median compound well. inhibition, % at 1.5 µM. hit rate 0.42% among 47,000;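 active = inhibition of aggregate fluorescence above about 70%, also judged a hit by eye on the cell image, limit read from the data, passing the limit was not always enough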;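 note: cells exposed to compound for three days before fixation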
FXIIa inh mix – factor XIIa (human) inhibition, mixture screen; purified FXIIa, fluorogenic substrate, pooled mixtures; inhibition, % at 5 µM; hit rate 0.2% among 62,000; AID 684;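 note: 0% = enzyme without compound and 100% = no enzyme blank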
FXIa inh mix – factor XIa (human) inhibition, mixture screen; hit rate 0.19% among 62,000; P03951; inhibition, % at 5 µM; AID 680; purified FXIa, fluorogenic substrate, pooled mixtures;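 note: each value is inhibition by a whole ten-compound pool holding the compound; 0% = enzyme with no mixture and 100% = wells lacking enzyme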
Target sequence (P03951 19-387 limits assumed): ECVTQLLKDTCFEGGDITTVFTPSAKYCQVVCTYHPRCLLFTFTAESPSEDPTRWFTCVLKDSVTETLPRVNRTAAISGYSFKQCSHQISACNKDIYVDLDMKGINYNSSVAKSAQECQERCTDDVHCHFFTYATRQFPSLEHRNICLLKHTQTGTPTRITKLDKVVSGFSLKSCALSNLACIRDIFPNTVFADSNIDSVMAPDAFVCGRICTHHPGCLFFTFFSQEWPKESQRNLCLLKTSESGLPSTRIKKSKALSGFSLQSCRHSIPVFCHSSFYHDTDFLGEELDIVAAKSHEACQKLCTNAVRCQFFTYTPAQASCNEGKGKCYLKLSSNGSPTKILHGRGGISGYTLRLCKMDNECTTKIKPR
Target sequence (P03951 388-625 limits assumed): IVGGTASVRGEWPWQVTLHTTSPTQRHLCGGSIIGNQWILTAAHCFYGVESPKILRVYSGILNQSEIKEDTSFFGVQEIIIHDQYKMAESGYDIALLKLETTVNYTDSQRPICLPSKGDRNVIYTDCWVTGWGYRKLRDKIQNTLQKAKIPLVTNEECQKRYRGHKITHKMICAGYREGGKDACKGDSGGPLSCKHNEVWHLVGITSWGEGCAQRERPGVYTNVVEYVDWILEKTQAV
Starred values were filed as active, the others as inactive; nt = no result shown. Cut-off read from the data, not from the text of the source, unless noted: active = inhibition above about 20% (passing the limit was not always enough); inactive = the rest.

SMILES | CatG inh | C1s inh | Htt clearance | FXIIa inh mix | FXIa inh mix
Cc1ccccc1Cn1nc(C)c(NC(=O)c2noc3c2CCc2ccccc2-3)c1C | 72* | 6 | -4 | -3 | 17
COc1ccccc1-c1cc(C(=O)NC(C)C)no1 | 13 | 7 | 2 | 5 | 7
Cc1ccc(NC(=O)c2nnn(-c3cc(C)cc(C)c3)c2N)cc1 | 38 | 1 | 12 | -2 | 25
Cc1onc(-c2ccccc2)c1C(=O)N1CC(C)OC(C)C1 (configuration not stated) | -8 | -18 | -20 | 7 | 4
Cc1cc(NC(=O)CSc2nc(C3CC3)nc3sc4c(c23)CCC(C)C4)no1 (configuration not stated) | 11 | 14 | 72* | 4 | 3
O=C(NCC(c1cccnc1)N1CCN(c2ccc(F)cc2)CC1)c1cccc(Cl)c1 (configuration not stated) | 0 | 4 | nt | 62* | 6
Cc1ccc(NC(=O)Cn2nnc(C(=O)Nc3ccc(C)c(C)c3)c2N)cc1 | 9 | 14 | 83* | -5 | 8
CC(=O)Oc1ccc2c(c1)C(=O)c1ccccc1CO2 | nt | nt | -12 | nt | nt
CCCc1cc(C(=O)Nc2sc(C)c(CC)c2C#N)no1 | -5 | -10 | nt | 0 | 1
COc1ccc(NS(=O)(=O)c2ccc(OC)c3ccccc23)cn1 | 9 | -15 | nt | 12 | 8
CCc1ccccc1NS(=O)(=O)c1ccc2[nH]cc(C(=O)NCC3CCCO3)c(=O)c2c1 (configuration not stated) | 0 | -27 | 94* | 5 | 6
CC(=O)c1cn(CC(=O)NCc2ccc3c(c2)OCO3)c2ccccc12 | 14 | 64* | -74 | 2 | 7
COC(=O)c1ccc(-n2nnnc2SCC(=O)Nc2cc(OC)ccc2OC)cc1 | 0 | -1 | -28 | -2 | 3
COc1ccc(-c2c3c([nH]c(=S)c2C#N)CCC3)cc1 | 5 | -1 | 71* | -1 | -2
C(=N\c1nccs1)/Nc1nccs1 | -1 | 1 | nt | 12 | 8
COC(=O)c1ccc(OC(=O)C2CC(=O)N(c3ccc(C)cc3C)C2)cc1 (configuration not stated) | 40 | -2 | 29 | -4 | 31*
Cc1cc(C)nc(N2CCCC(C(=O)NCC(c3ccccc3)c3ccccc3)C2)n1 (configuration not stated) | nt | nt | 88* | nt | nt
Cc1cc(NS(=O)(=O)c2ccc(N)cc2)no1 | 15 | 16 | nt | 8 | 19
CC(C)c1nnc(SCC(=O)NCc2ccco2)n1C | 5 | -8 | nt | 3 | -3
CN(C)c1ccc(P(=O)(OCc2ccccc2)C(O)c2ccncc2)cc1 (configuration not stated) | 9 | 11 | 74* | 5 | 6
Cc1ccc(Nc2nc(C(=O)N3CCC(C(=O)NCCN4CCOCC4)CC3)cs2)cc1 | 13 | 17 | 74* | 2 | 0
CC12CCC(C(=O)NCc3ccc(Cl)cc3)(OC1=O)C2(C)C (configuration not stated) | nt | nt | 11 | nt | nt
CCc1nc(N)c(C#N)c(-c2ccccc2OC)c1C | 6 | 11 | -7 | -18 | 6
COc1ccc(C2C(C(=O)c3cccs3)=C(O)C(=O)N2c2nncs2)cc1 (configuration not stated) | 22* | 13 | 11 | 1 | 43*
CC(C)OC(=O)N(C)c1ccc(C(O)(C(F)(F)F)C(F)(F)F)cc1 | nt | nt | 76* | nt | nt
SMILES | CatG inh | C1s inh | Htt clearance | FXIIa inh mix | FXIa inh mix
O=C(COC(=O)Cc1ccsc1)NC1CCCCCC1 | 8 | 4 | 74* | 8 | -1
CCOc1ccc(N2C(=O)CC(N3CCN(c4ccccc4F)CC3)C2=O)cc1 (configuration not stated) | 13 | 24* | nt | 1 | 2
Cc1cccc(N2CCN(C(=O)c3ccc(N4CCCC4=O)cc3)CC2)c1C | 8 | -11 | -36 | 6 | -3
O=C(COC(=O)C12CC3CC(CC(C3)C1)C2)N1CCN(S(=O)(=O)c2ccccc2)CC1 | 45 | -3 | 42 | 2 | 37*
CCc1ccc(C2CC(c3ccccc3)n3ncnc3N2)cc1 (configuration not stated) | 3 | -1 | nt | 10 | 2
O=C(O)CCCNS(=O)(=O)c1ccc(NCc2ccccc2)c(C(=O)O)c1 | 11 | 4 | nt | 4 | 2
CC1(c2ccccc2)NC(=O)N(CC(=O)NC(=O)NC2CCCC2)C1=O (configuration not stated) | -7 | -65 | -15 | 2 | 5
O=C(Cc1ccccc1)NCc1nc2ccccc2[nH]1 | nt | nt | 88* | nt | nt
CCOc1ccc(NS(=O)(=O)c2ccc3[nH]cc(C(=O)NCC4CCCO4)c(=O)c3c2)cc1 (configuration not stated) | -1 | -1 | -18 | 6 | -3
CCOC(=O)c1cccc(NC(=O)N[C@@H](C)C(=O)OC)c1 | 9 | 14 | 17 | 9 | 8
CCSc1nnc(NC(=O)C2Cc3ccccc3CN2C(=O)c2ccco2)s1 (configuration not stated) | 5 | -10 | -4 | 6 | 6
CCNC(=O)C1CC(=O)N(CC)C(=Nc2cc(Cl)c(O)c(Cl)c2)S1 (configuration not stated) | -6 | 26 | nt | 0 | 5
CCOC(=O)c1c(C)[nH]c(C(=O)COC(=O)C2(C)CC2(Cl)Cl)c1C (configuration not stated) | nt | nt | -10 | nt | nt
Cc1ccc(Nc2nc(C(=O)N3CCC(C(=O)N4CCN(C)CC4)CC3)cs2)cc1 | -3 | -35 | -2 | 5 | -4
O=C(NCc1ccccn1)C1CCN(S(=O)(=O)N2CCCC2)CC1 | 3 | -4 | nt | -1 | 27*
Cc1csc(CCc2nc(C)cs2)n1 | 10 | 2 | -22 | 22* | -1
CCN(CC)c1ccc(NC(=O)CN2C(=O)CSc3ncccc32)c(C)c1 | 29 | 12 | 20 | 0 | 23*
CCOC(=O)COn1c(=O)c(-c2ccc(OC)c(OC)c2)[n+]([O-])c2ccccc21 | nt | nt | 74* | nt | nt
O=S(=O)(NCCOCC(F)(F)F)c1ccc2oc3ccccc3c2c1 | -4 | -1 | -47 | 6 | 5
COc1cccc(NC(=O)CCP(C)(=O)O)c1 | 11 | 63* | 2 | -14 | 6
Cc1nnc(NC(=O)C2CCCN(c3ncccn3)C2)s1 (configuration not stated) | 0 | -10 | -22 | 4 | -2
CCCn1c(NCc2ccc(N(C)C)cc2)nc2ccccc21 | 9 | 12 | -4 | -1 | 0
O=C(NCC1CCCO1)C1c2ccccc2C(=O)N1Cc1ccc2c(c1)OCO2 (configuration not stated) | 9 | 11 | nt | -22 | -7
Cc1cc(C)n(CCc2nc(-c3ccc(C)o3)cs2)n1 | nt | nt | -31 | nt | nt
O=C1c2ccccc2C(=O)N1c1nc(-c2cccs2)cs1 | 15 | 13 | -7 | 20* | 2
SMILES | CatG inh | C1s inh | Htt clearance | FXIIa inh mix | FXIa inh mix
c1ccc2sc(N3CN(CCN4CCOCC4)CN(c4nc5ccccc5s4)C3)nc2c1 | 8 | 13 | nt | 4 | 7
Cc1cc(Oc2ccccc2)nc(OCC#N)n1 | 9 | -3 | 15 | 38* | 2
O=C1CC(N2CCN(c3ccc(Cl)c(Cl)c3)CC2)C(=O)N1 (configuration not stated) | 6 | 7 | -40 | 53* | 6
Cc1cc(NC(=O)c2noc3c2CCc2ccccc2-3)no1 | 95* | -13 | nt | 10 | 42*
N#C/C(=C(/O)CN1CCOCC1)c1nc2ccccc2s1 | -7 | 1 | 77* | 0 | 2
CC12CCC(C(=O)NCc3ccccc3)(OC1=O)C2(C)C (configuration not stated) | -2 | -31 | nt | -3 | 6
CCOc1ccc(Br)cc1CC(=O)O | -12 | -49 | 75* | 7 | 2
Cc1cnn(Cc2ccccc2)c1N | 1 | -1 | -24 | 0 | 5
CCn1c2ccccc2c2nnc(SCC(=O)NC(C(=O)OC)C(C)C)nc21 (configuration not stated) | 9 | 19 | nt | 3 | 6
Cc1ccc(CS(=O)(=O)CCC(=O)NCCCN2CCCC2=O)cc1 | -1 | -28 | 21 | 22* | 7
